Where “and” joins values, the source holds several entries; their conditions need not be identical. Equal values may be shown once. Screen size: about 6,400 compounds; about 610 (9.5%) were called active. No stated cut-off is given here; in the data, active means activity change below about -70%; inconclusive means no clear call, values can overlap the other calls; inactive means above that. The entries come from a sample that favours actives as a whole. Where a structure was tested more than once in an assay, its records may differ in their call.
Test: T. gondii ME49Luc in HeLa cells, luciferase assay, 72 h, no IFN-y (AID 1259421)
Settings: stronger effect = lower value, concentration not given here
With `O=C(c1ccc(/C=C/c2n[nH]c3ccccc23)cc1)N1CCNCC1` the activity change, negative = inhibition was -59.7% (inactive). In the case of `CC1=CC(=O)CC(C)(C)[C@@]1(O)/C=C/C(C)=C\C(=O)O`, the activity change, negative = inhibition is reported as 0.0395% (inactive). For `CN1CCN(C2Cc3ccccc3Sc3ccc(Cl)cc32)CC1` (stereo not given), the activity change, negative = inhibition was 7.98% (inactive). In the case of `C=CCN1CCCC1CNC(=O)c1cc2[nH]nnc2cc1OC` (stereo not given), the activity change, negative = inhibition is reported as 3.75% (inactive). For `CC(C)N=c1cc2n(-c3ccc(Cl)cc3)c3ccccc3nc-2cc1Nc1ccc(Cl)cc1`, the activity change, negative = inhibition was -81.2% (active) and 17.4% (inactive). In the case of `Cc1cccc(-c2[nH]c(C(C)(C)C)nc2-c2ccc3nccnc3c2)n1`, the activity change, negative = inhibition is reported as -81% (active). For `CN(CC(=O)O)C(=N)N`, the activity change, negative = inhibition was 15.6% (inactive). With `CC(=O)OCC(=O)[C@@]1(O)CCC2C3CCC4=CC(=O)C=CC4(C)C3[C@@H](O)C[C@@]21C` (stereo not given in full) the activity change, negative = inhibition was 1.73% (inactive). With `CC1(C)C(=O)N=C2c3ccccc3C(=O)C(=O)C21` (stereo not given) the activity change, negative = inhibition was -89.1% (active). For `NCCc1ccn[nH]1`, the activity change, negative = inhibition was 7.65% (inactive). For `CC(C)(C)NCC(O)COc1ccc(NC(=O)NC2CCCCC2)cc1` (stereo not given), the activity change, negative = inhibition was 3.16% (inactive). In the case of `O=[Si]=O`, the activity change, negative = inhibition is reported as 10.7% (inactive). For `CCC(C)[C@H]1O[C@]2(CC[C@@H]1C)C[C@@H]1C[C@@H](C/C=C(\C)[C@@H](OC3C[C@H](OC)C(O[C@H]4C[C@H](OC)[C@@H](O)[C@H](C)O4)[C@H](C)O3)[C@@H](C)/C=C/C=C3\CO[C@@H]4[C@H](O)C(C)=C[C@@H](C(=O)O1)[C@]34O)O2` (stereo not given in full), the activity change, negative = inhibition was -67.1% (inactive). With `CC(C)S(=O)(=O)NC[C@H](C)c1ccc(-c2ccc(CCNS(C)(=O)=O)cc2)cc1` the activity change, negative = inhibition was 8.52% (inactive). For `CNC(=O)c1c(-c2ccc(F)cc2)oc2cc(N(CCO)S(C)(=O)=O)c(C3CC3)cc12`, the activity change, negative = inhibition was 4.4% (inactive). In the case of `C#C[C@]1(O)CC[C@@H]2C3[C@H](C)CC4=C(CCC(=O)C4)[C@H]3CC[C@@]21C` (stereo not given in full), the activity change, negative = inhibition is reported as 5.27% (inactive). In the case of `C=CC(C)(C)c1[nH]c2ccccc2c1C1C(=O)C(=O)C(c2c[nH]c3c(CC=C(C)C)cccc23)C(=O)C1=O` (stereo not given), the activity change, negative = inhibition is reported as 6.09% (inactive). With `O=C(O)CC(S)C(=O)O` (stereo not given) the activity change, negative = inhibition was 11.1% (inactive). For `O=C1NC(=O)c2cc(Nc3ccccc3)c(Nc3ccccc3)cc21`, the activity change, negative = inhibition was 7.82% (inactive). With `CN(C)c1cc(NC(=O)CNC(C)(C)C)c(O)c2c1C[C@H]1C[C@H]3[C@H](N(C)C)C(=O)C(C(N)=O)C(=O)[C@@]3(O)C(=O)C1C2=O` (stereo not given in full) the activity change, negative = inhibition was 5.81% (inactive). For `COc1cc(/C=C/C(=O)N2CCN(CC(=O)NC(C)C)CC2)cc(OC)c1OC`, the activity change, negative = inhibition was -0.924% (inactive). For `O=c1cc(-c2ccc(O)cc2)oc2cc(O)ccc12`, the activity change, negative = inhibition was 22.2% (inactive). In the case of `COc1ccc(Cl)cc1NC(=O)Nc1cc(C)nc2ccccc12`, the activity change, negative = inhibition is reported as -81.5% (active) and -81.1% (active). With `CN1CC[C@H](c2c(O)cc(O)c3c(=O)cc(-c4ccccc4Cl)oc23)[C@H](O)C1` the activity change, negative = inhibition was -83.7% (active). In the case of `C/C(=C(/CCO)SSCC1CCCO1)N(C=O)Cc1cnc(C)nc1N` (stereo not given), the activity change, negative = inhibition is reported as 15% (inactive). For `Cn1c2ccccc2c2c3c(c4c5ccccc5n(CCC#N)c4c21)CNC3=O`, the activity change, negative = inhibition was -94.9% (active). For `CCN1CCN(Cc2ccc(Nc3ncc(F)c(-c4cc(F)c5nc(C)n(C(C)C)c5c4)n3)nc2)CC1`, the activity change, negative = inhibition was -82.7% (active). In the case of `CC(=O)O[C@H]1CC[C@@]2(C)C(C[C@@H](OC(C)=O)[C@@]3(C)C4=CC(=O)O[C@@H](c5ccoc5)[C@]4(C)CCC23)C1(C)C` (stereo not given in full), the activity change, negative = inhibition is reported as 15% (inactive). In the case of `NC(=O)Nc1cc(-c2cccc(F)c2)sc1C(=O)N[C@H]1CCCNC1`, the activity change, negative = inhibition is reported as -74.8% (active) and -87.7% (active). For `CC(C)(C)c1[nH]cnc1/C=c1\[nH]c(=O)/c(=C/c2ccccc2)[nH]c1=O`, the activity change, negative = inhibition was -85.5% (active). For `O=[N+]([O-])c1cn2c(n1)OC[C@@H](OCc1ccc(OC(F)(F)F)cc1)C2`, the activity change, negative = inhibition was -78.6% (active). For `CN(C)C1CCN(C(=O)c2ccc(NC(=O)Nc3ccc(-c4nc(N5CCOCC5)nc(N5CCOCC5)n4)cc3)cc2)CC1`, the activity change, negative = inhibition was -1.91% (inactive). For `COc1cc2c(cc1OC)C(=O)CC2`, the activity change, negative = inhibition was 4.96% (inactive). For `Nc1nccc2c1ncn2[C@@H]1O[C@H](CO)C(O)C1O` (stereo not given in full), the activity change, negative = inhibition was -4.71% (inactive). In the case of `COc1cc2c(cc1OC)C(C(C(=O)N(CCc1ccc(OC)c(OC)c1OC)CCc1ccc(OC)c(OC)c1OC)c1ccccc1)=NCC2` (stereo not given), the activity change, negative = inhibition is reported as 23.5% (inactive). In the case of `CC(N)(C(=O)O)c1ccc(-c2nn[nH]n2)cc1` (stereo not given), the activity change, negative = inhibition is reported as 3.49% (inactive). In the case of `CCOC(=O)CCNc1cc(N2CCc3ccccc3CC2)nc(-c2ccccn2)n1`, the activity change, negative = inhibition is reported as -57.4% (inactive). For `NC1CCN(c2c(F)cc3c(=O)c(C(=O)O)cn(C4CC4)c3c2Cl)C1` (stereo not given), the activity change, negative = inhibition was -79.3% (active). For `CO/N=C(/C(=O)NC1C(=O)N2C(C(=O)O)=C(CSc3nc(=O)c(=O)[nH]n3C)CSC12)c1csc(N)n1` (stereo not given), the activity change, negative = inhibition was -0.639% (inactive). In the case of `COc1ccc2c(c1)OCC(Cc1ccc(O)c(OC)c1)C2=O` (stereo not given), the activity change, negative = inhibition is reported as -0.0941% (inactive). For `O=C1NC(=O)C2(CCOc3ccc(F)cc32)N1` (stereo not given), the activity change, negative = inhibition was 17.5% (inactive). With `CO/N=C(\N)c1ccc(-c2ccc(-c3ccc(/C(N)=N/OC)cc3)o2)cc1` the activity change, negative = inhibition was 86.4% (inactive). With `COc1ccc(Nc2ccn(-c3ccccc3)n2)cc1` the activity change, negative = inhibition was 404% (inactive). In the case of `COc1c2ccoc2cc2oc(C)cc(=O)c12`, the activity change, negative = inhibition is reported as 0.747% (inactive). In the case of `O=C(Nc1c(-c2cccs2)nc2ccccn12)c1ccc(Cl)cc1`, the activity change, negative = inhibition is reported as 6.95% (inactive). With `O=C(O)CCC(=O)O` the activity change, negative = inhibition was -23.1% (inactive). With `COc1ccc(CN(CCN(C)C)c2ccccn2)cc1` the activity change, negative = inhibition was 18% (inactive) and 6.75% (inactive). With `Brc1cc2c(cc1[C@H]1Nc3ccccc3[C@H]3C=CC[C@H]31)OCO2` (racemic) the activity change, negative = inhibition was 11.8% (inactive). For `COc1cc(O)c(C)c(O)c1`, the activity change, negative = inhibition was 11% (inactive). With `CC(O)COC[C@H]1O[C@@H]2O[C@H]3[C@H](O)[C@@H](O)[C@@H](O[C@H]4[C@H](O)[C@@H](O)[C@@H](O[C@H]5[C@H](O)[C@@H](O)[C@@H](O[C@H]6[C@H](O)[C@@H](O)[C@@H](O[C@H]7[C@H](O)[C@@H](O)[C@@H](O[C@H]8[C@H](O)[C@@H](O)[C@@H](O[C@H]1[C@H](O)[C@H]2O)O[C@@H]8COCC(C)O)O[C@@H]7COCC(C)O)O[C@@H]6COCC(C)O)O[C@@H]5COCC(C)O)O[C@@H]4COCC(C)O)O[C@@H]3COCC(C)O` (stereo not given in full) the activity change, negative = inhibition was 10.2% (inactive). For `c1ccc(CN2CCC3(CCc4ccccc43)CC2)cc1`, the activity change, negative = inhibition was 16.7% (inactive) and 4.6% (inactive). With `CC1CCCC(C)N1` (stereo not given) the activity change, negative = inhibition was 19.7% (inactive). In the case of `CS(=O)(=O)c1ccc(-c2nc(-c3ccc(F)cc3)c(-c3ccncc3)[nH]2)cc1`, the activity change, negative = inhibition is reported as -5.72% (inactive). In the case of `NCC(=O)Nc1ccc(-n2nc(C(F)(F)F)cc2-c2ccc3c(ccc4ccccc43)c2)cc1`, the activity change, negative = inhibition is reported as -75.5% (active). For `CC(=O)NC1C(O)OC(COS(=O)(=O)O)C(OC2OC(C(=O)O)C(OC3OC(CO)C(OC4OC(C(=O)O)C(O)C(O)C4OS(=O)(=O)O)C(OS(=O)(=O)O)C3NS(=O)(=O)O)C(O)C2OS(=O)(=O)O)C1O` (stereo not given), the activity change, negative = inhibition was 9.64% (inactive). In the case of `COc1cc(SC)ccc1C(=O)N1CCC(Cc2ccccc2)CC1`, the activity change, negative = inhibition is reported as 36.5% (inactive) and 48.1% (inactive). For `NC(COCc1ccccc1)C(=O)O` (stereo not given), the activity change, negative = inhibition was 2.58% (inactive). For `CCCCCCCCCCC(C)(C)C(=O)Nc1c(OC)cc(OC)cc1OC`, the activity change, negative = inhibition was 16.9% (inactive). For `CC(C)(C)OC(=O)N[C@H]1CCCCC/C=C\[C@@H]2C[C@@]2(C(=O)NS(=O)(=O)C2CC2)NC(=O)[C@@H]2C[C@@H](OC(=O)N3Cc4cccc(F)c4C3)CN2C1=O`, the activity change, negative = inhibition was 19.7% (inactive). In the case of `COc1cc(OC)c2ccc(=O)oc2c1`, the activity change, negative = inhibition is reported as 1.05% (inactive). In the case of `CCCc1c(OCCCCc2nn[nH]n2)ccc(C(C)=O)c1O`, the activity change, negative = inhibition is reported as 3.01% (inactive). For `C=CCN1CC(C(=O)N(CCCN(C)C)C(=O)NCC)CC2c3cccc4[nH]cc(c34)CC21` (stereo not given), the activity change, negative = inhibition was 5.12% (inactive). With `Nc1nc(Cl)nc2c1ncn2[C@@H]1O[C@H](CO)[C@@H](O)[C@@H]1F` the activity change, negative = inhibition was -81.3% (active). In the case of `Oc1c(I)cc(Cl)c2cccnc12`, the activity change, negative = inhibition is reported as 24.2% (inactive). For `CNC(=O)c1cc(Oc2ccc(NC(=O)Nc3ccc(Cl)c(C(F)(F)F)c3)cc2)ccn1`, the activity change, negative = inhibition was -70.5% (active) and -84.5% (active). For `N#Cc1c(N)nc(SCc2csc(-c3ccc(Cl)cc3)n2)c(C#N)c1-c1ccc(OCCO)cc1`, the activity change, negative = inhibition was -62.2% (inactive). In the case of `CCCCC[C@@H](O)[C@H]1C(=O)O[C@H](C)[C@@H](O)/C=C/C=C/C=C/C=C/C=C(\C)[C@@H](O)C[C@H](O)C[C@H](O)C[C@H](O)C[C@H](O)C[C@H](O)C[C@@H]1O`, the activity change, negative = inhibition is reported as 2.49% (inactive). With `CCCCC(C=O)NC(=O)C(CC(C)C)NC(=O)OCc1ccccc1` (stereo not given) the activity change, negative = inhibition was 10.2% (inactive). With `c1ccc(CNc2ncnc3ccccc23)cc1` the activity change, negative = inhibition was -3.07% (inactive). For `O=C(Nc1ccc([N+](=O)[O-])cc1Cl)c1cc(Cl)ccc1O`, the activity change, negative = inhibition was -93% (active) and 4.01% (inactive). In the case of `CN1CCN(C(=O)C2C3CCC(O3)C2C(=O)O)CC1` (stereo not given), the activity change, negative = inhibition is reported as 3.27% (inactive). With `CC(C)OC(=O)c1cc2c(OCC(O)CNC(C)(C)C)cccc2[nH]1` (stereo not given) the activity change, negative = inhibition was 5.25% (inactive) and 2.42% (inactive). With `CCN(CC)CCNC(=O)c1ccc(I)cc1` the activity change, negative = inhibition was 11.1% (inactive). With `C[C@H]1CCO[C@H]2Cn3cc(C(=O)NCc4ccc(F)cc4F)c(=O)c(O)c3C(=O)N21` the activity change, negative = inhibition was 25.9% (inactive). For `O=c1cc(N2CCOCC2)oc2c(-c3ccccc3)cccc12`, the activity change, negative = inhibition was 13.4% (inactive). With `NCCCC[C@H](NC(=O)[C@@H](Cc1cc(Br)c(O)c(Br)c1)NC(=O)N1CCC(N2Cc3ccccc3NC2=O)CC1)C(=O)N1CCN(c2ccncc2)CC1` the activity change, negative = inhibition was 15.1% (inactive). For `O=C(NCc1ccccc1)c1csc(Nc2ccncn2)n1`, the activity change, negative = inhibition was -56.6% (inactive). With `CN(C)C(=O)C(=O)c1cn(C)c2cc(Cl)c(C(=O)N3CCC(Cc4ccc(F)cc4)CC3)cc12` the activity change, negative = inhibition was -34.4% (inactive). With `CC/C(=C(\c1ccccc1)c1ccc(OCCN(C)C)cc1)c1ccccc1` the activity change, negative = inhibition was 13.1% (inactive) and -14.7% (inactive) and -6.44% (inactive). With `CC(=O)c1ccc(N2CCOCC2)cc1O` the activity change, negative = inhibition was 0.777% (inactive).
